The panel holds about 79,000 compounds, 15% with a hit somewhere; the sample as a whole holds those more often. A number with no mark means an inactive call. Active and inactive are the calls of the source. Rule as the data show it: active = growth inhibition above about 70%; inactive = the rest.
Tests used:
[1] = NCI Yeast Anticancer Drug Screen. Data for the rad50 strain (AID 155);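 also: 0% = growth of vehicle-only cultures of the same strain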; conditions: S. cerevisiae rad50 strain growth inhibition; at 50.0 µM; stronger effect = higher value
Procedure, shortened: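 Yeast carrying a defined DNA repair defect were exposed to test compounds, and growth was compared with vehicle-treated controls to give percent inhibition.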

[2] = NCI Yeast Anticancer Drug Screen. Data for the mec2-1 strain (AID 157); conditions: S. cerevisiae mec2-1 strain, at 50.0 µM, stronger effect = higher value
Procedure, shortened: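 Vehicle-treated cultures served as reference for growth inhibition of compound-exposed mec2-1 yeast.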

[3] = NCI Yeast Anticancer Drug Screen. Data for the sgs1 mgt1 strain (AID 161);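 also: 0% = growth of cultures given vehicle only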; conditions: S. cerevisiae sgs1 mgt1 strain, at 50.0 µM, stronger effect = higher value
Procedure, shortened: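 Genetically altered yeast, compound exposure, growth inhibition relative to vehicle.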

[4] = NCI Yeast Anticancer Drug Screen. Data for the cln2 rad14 strain (AID 165);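 also: 0% = growth equal to vehicle treated cultures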; conditions: S. cerevisiae cln2 rad14 strain, at 50.0 µM, stronger effect = higher value
Procedure, shortened: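 Each compound was tested on cln2 rad14 yeast. Inhibition of growth was calculated against vehicle-exposed controls.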

[5] = NCI Yeast Anticancer Drug Screen. Data for the bub3 strain (AID 167); conditions: S. cerevisiae bub3 mutant strain, at 50.0 µM, stronger effect = higher value
Procedure, shortened: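 Compounds were applied to a genetically altered yeast strain carrying a cell-cycle control defect. Growth inhibition was scored against vehicle-treated controls.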

[6] = NCI Yeast Anticancer Drug Screen. Data for the mlh1 rad18 strain (AID 175); conditions: S. cerevisiae mlh1 rad18 strain growth inhibition; at 50.0 µM; stronger effect = higher value
Procedure, shortened: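 Vehicle-treated cultures served as the reference for growth inhibition in a yeast strain carrying DNA damage repair alterations exposed to each compound.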

COC(=O)C1Cc2ccc(C)cc2C1=O (stereo unspecified)
growth inhibition [1]: -37.7%
growth inhibition [2]: -4.6%
growth inhibition [3]: -1.95%
growth inhibition [4]: 26.1%
growth inhibition [5]: 15.4%
growth inhibition [6]: -4.3%

CN1CCN(CCNNCCN2CCCC(O)C2)CC1 (stereo unspecified)
growth inhibition [1]: 3.2%
growth inhibition [2]: -1.65%
growth inhibition [3]: -5.15%
growth inhibition [4]: -6.05%
growth inhibition [5]: -7.25%
growth inhibition [6]: 10.7%

CCC(C)C(C)(CO)CO (stereo unspecified)
growth inhibition [1]: 1.5%
growth inhibition [2]: -20.9%
growth inhibition [3]: -3.7%
growth inhibition [4]: 20.4%
growth inhibition [5]: -14.3%
growth inhibition [6]: 25.6%

O=C(O)Cc1ccc(I)cc1
growth inhibition [1]: 58%
growth inhibition [2]: -1.2%
growth inhibition [3]: 26.9%
growth inhibition [4]: -54%
growth inhibition [5]: 34.2%
growth inhibition [6]: 25.3%

CC/C(=C/c1cccc([N+](=O)[O-])c1)C(=O)O
growth inhibition [1]: -9.3%
growth inhibition [2]: -23.9%
growth inhibition [3]: 0%
growth inhibition [4]: 6.1%
growth inhibition [5]: -13.7%
growth inhibition [6]: -0.2%

CCCCC(CC)CN(CCOC(=O)c1cc2ccccc2oc1=O)CC(CC)CCCC (stereo unspecified)
growth inhibition [1]: 20.8%
growth inhibition [2]: -4.2%
growth inhibition [3]: 48.8%
growth inhibition [4]: 55%
growth inhibition [5]: 20.8%
growth inhibition [6]: 31.8%

C=CCOc1cc2c(cc1Cc1cc(OC)c(OC)c(OC)c1)OCO2
growth inhibition [1]: 22.9%
growth inhibition [2]: -20.8%
growth inhibition [3]: 49.6%
growth inhibition [4]: 9.85%
growth inhibition [5]: 37.6%
growth inhibition [6]: 55.2%

CCCCOC(=O)C1CCCCC1C(=O)OCCCC (stereo unspecified)
growth inhibition [1]: -3.7%
growth inhibition [2]: 14.8%
growth inhibition [3]: -0.45%
growth inhibition [4]: 63.1%
growth inhibition [5]: 12.2%
growth inhibition [6]: -21.4%

CCOC(=O)/C(C)=C\C1C(C)=CC(=O)CC1(C)C (stereo unspecified)
growth inhibition [1]: -0.05%
growth inhibition [2]: -16.1%
growth inhibition [3]: -5.1%
growth inhibition [4]: -29%
growth inhibition [5]: 20.4%
growth inhibition [6]: -7.15%

O=S(=O)(O)NNc1ccc(N=Nc2ccccc2)cc1
growth inhibition [1]: 0.2%
growth inhibition [2]: -12.9%
growth inhibition [3]: -3.95%
growth inhibition [4]: 11.3%
growth inhibition [5]: -0.75%
growth inhibition [6]: 4.75%

CC(C)(O)c1cccc(I)c1
growth inhibition [1]: 7.7%
growth inhibition [2]: -58.9%
growth inhibition [3]: -21.1%
growth inhibition [4]: -144%
growth inhibition [5]: -39.8%
growth inhibition [6]: 1.55%

Cc1ccc([B-]23OCC[N+]2(CNC(=O)c2ccccc2O)CCO3)cc1 (stereo unspecified)
growth inhibition [1]: 25.6%
growth inhibition [2]: -4.4%
growth inhibition [3]: 4.1%
growth inhibition [4]: 3.6%
growth inhibition [5]: 4.05%
growth inhibition [6]: 12.8%

NC(=S)N/N=C1/CCCC/C1=N/O
growth inhibition [1]: 46.1%
growth inhibition [2]: 33.1%
growth inhibition [3]: 36.2%
growth inhibition [4]: -0.15%
growth inhibition [5]: 25.2%
growth inhibition [6]: -6.35%

COc1nc2cc3c(cc2n2cccc12)oc1ccccc13
growth inhibition [1]: 11.9%
growth inhibition [2]: 7.5%
growth inhibition [3]: -4%
growth inhibition [4]: 12.2%
growth inhibition [5]: -1.75%
growth inhibition [6]: -2.65%

Cc1ccccc1NC(=O)CC(=O)NNC(Sc1ccccc1)c1cc(N=Nc2ccc(Br)cc2)ccc1O (stereo unspecified)
growth inhibition [1]: 19.3%
growth inhibition [2]: 14.1%
growth inhibition [3]: 27.1%
growth inhibition [4]: -3.95%
growth inhibition [5]: 17.9%
growth inhibition [6]: 18.9%

CO/C=C(/C#N)S(=O)(=O)/C(C#N)=C/OC
growth inhibition [1]: 32.5%
growth inhibition [2]: 37.3%
growth inhibition [3]: 34%
growth inhibition [4]: 4.65%
growth inhibition [5]: 24.9%
growth inhibition [6]: 15.9%

O=COCc1ccc(Cl)cc1Cl
growth inhibition [1]: 16.9%
growth inhibition [2]: -2.75%
growth inhibition [3]: -5.65%
growth inhibition [4]: 5%
growth inhibition [5]: -1.35%
growth inhibition [6]: -11.7%

CCSCCNC(=O)NS(=O)(=O)c1ccc(C)cc1
growth inhibition [1]: 4.85%
growth inhibition [2]: -0.75%
growth inhibition [3]: -6.45%
growth inhibition [4]: 1.55%
growth inhibition [5]: -11.4%
growth inhibition [6]: 14%

O=C1NC(=O)C(CN2C(=O)/C(=C/c3cccc(O)c3)SC2=S)C(=O)N1
growth inhibition [1]: -55.2%
growth inhibition [2]: -20.8%
growth inhibition [3]: -29.7%
growth inhibition [4]: -20.6%
growth inhibition [5]: -20.4%
growth inhibition [6]: -71.8%

COc1cc(NC(N)=O)ccc1Nc1c2ccc(N)cc2nc2cc(N)ccc12
growth inhibition [1]: 69.8%
growth inhibition [2]: 22.6%
growth inhibition [3]: 9.05%
growth inhibition [4]: 43%
growth inhibition [5]: -14.9%
growth inhibition [6]: 27.6%

O/N=C(/c1ccccc1)C1CCCCC1
growth inhibition [1]: 20.7%
growth inhibition [2]: -1.05%
growth inhibition [3]: 13%
growth inhibition [4]: -0.15%
growth inhibition [5]: -8.5%
growth inhibition [6]: 10.3%

O=[N+]([O-])c1ccc(N=N/C(=N\Nc2ccccc2)c2nc3ccccc3[nH]2)c([N+](=O)[O-])c1
growth inhibition [1]: 7.45%
growth inhibition [2]: -5.2%
growth inhibition [3]: -7.35%
growth inhibition [4]: 19.6%
growth inhibition [5]: -4.35%
growth inhibition [6]: 15.2%

CCCCOC(=O)c1c(C)c(C)cc(C)c1C
growth inhibition [1]: 18.4%
growth inhibition [2]: -7.1%
growth inhibition [3]: 6.3%
growth inhibition [4]: 12.5%
growth inhibition [5]: 5.75%
growth inhibition [6]: -9.95%

CSC(=Nc1ccc(Br)cc1)NC(=O)c1cc([N+](=O)[O-])cc([N+](=O)[O-])c1
growth inhibition [1]: -33%
growth inhibition [2]: 3.4%
growth inhibition [3]: 23.1%
growth inhibition [4]: -58%
growth inhibition [5]: 6.2%
growth inhibition [6]: -18.8%

[N-]=[N+]=Nc1ccc(NCCCCCC(=O)ON2C(=O)CCC2=O)c([N+](=O)[O-])c1
growth inhibition [1]: 72% (active)
growth inhibition [2]: 9.25%
growth inhibition [3]: 77.7% (active)
growth inhibition [4]: 19.4%
growth inhibition [5]: 4.7%
growth inhibition [6]: 67%

CC1=NN(C(=O)CC(=O)Nc2cccc(C)c2)C(=O)C1N=Nc1ccc(C(=O)O)cc1 (stereo unspecified)
growth inhibition [1]: -33.9%
growth inhibition [2]: 5.95%
growth inhibition [3]: 12.6%
growth inhibition [4]: -11.7%
growth inhibition [5]: -2.7%
growth inhibition [6]: 25.9%

O=C1CN(/C=C(\c2ccccc2)S(=O)Cc2ccccc2)C(=S)N1 (stereo unspecified)
growth inhibition [1]: -19.9%
growth inhibition [2]: -29.5%
growth inhibition [3]: -28.4%
growth inhibition [4]: -7.7%
growth inhibition [5]: 0%
growth inhibition [6]: -24.2%

N/N=C(\Cc1ccccc1)NN=C(N)N
growth inhibition [1]: 13.6%
growth inhibition [2]: -11.2%
growth inhibition [3]: 14.8%
growth inhibition [4]: 20.1%
growth inhibition [5]: -9.45%
growth inhibition [6]: 20.3%

CC(=O)OC(NC(=O)c1cc(C)cc(C)c1)c1ccncc1 (stereo unspecified)
growth inhibition [1]: -2.05%
growth inhibition [2]: -3.05%
growth inhibition [3]: -0.75%
growth inhibition [4]: -8.1%
growth inhibition [5]: 4.6%
growth inhibition [6]: 1.25%

O=C(O)CCCc1ccc2c(c1)CC1(C2)Cc2cc3c(cc2C1)CCCC3
growth inhibition [1]: -11.7%
growth inhibition [2]: -32.4%
growth inhibition [3]: -16.9%
growth inhibition [4]: 24.2%
growth inhibition [5]: 18.4%
growth inhibition [6]: 7.4%

CC(=O)OC(C)/C=C\C#N (stereo unspecified)
growth inhibition [1]: -17.9%
growth inhibition [2]: 14.3%
growth inhibition [3]: 5.25%
growth inhibition [4]: -2.65%
growth inhibition [5]: 0.35%
growth inhibition [6]: 37.8%

CC1OC(=O)C(O)=C1O (stereo unspecified)
growth inhibition [1]: -5.15%
growth inhibition [2]: -10.6%
growth inhibition [3]: -5.75%
growth inhibition [4]: 8.75%
growth inhibition [5]: 8.85%
growth inhibition [6]: -20.6%

O=C1C=Cn2cc(-c3ccccc3)c(-c3ccccc3)c21
growth inhibition [1]: -13.3%
growth inhibition [2]: -10.3%
growth inhibition [3]: -14%
growth inhibition [4]: 19.9%
growth inhibition [5]: -18.1%
growth inhibition [6]: -9.2%

OC(COc1ccccc1)COc1ccccc1
growth inhibition [1]: 1.35%
growth inhibition [2]: 2.45%
growth inhibition [3]: 16.4%
growth inhibition [4]: -18.7%
growth inhibition [5]: 8.1%
growth inhibition [6]: 3.1%

CC(=O)Nc1cccc(O)c1
growth inhibition [1]: 18.4%
growth inhibition [2]: 5.3%
growth inhibition [3]: 25.1%
growth inhibition [4]: -13.8%
growth inhibition [5]: -8.7%
growth inhibition [6]: 22.6%

COc1cc(C2=N/C(=C\c3cc(Cl)cc(Cl)c3O)C(=O)O2)cc(OC)c1OC
growth inhibition [1]: -33.7%
growth inhibition [2]: -23.6%
growth inhibition [3]: 2.85%
growth inhibition [4]: -12.6%
growth inhibition [5]: -2.9%
growth inhibition [6]: -2.8%

CC1(C2(C)Nc3ccccc3O2)Nc2ccccc2O1 (stereo unspecified)
growth inhibition [1]: 10.2%
growth inhibition [2]: 8.35%
growth inhibition [3]: 9.95%
growth inhibition [4]: -36.8%
growth inhibition [5]: 3.65%
growth inhibition [6]: 9.05%

CC[CH2][Sn]([CH2]CC)([O]C(=O)Cc1ccc(F)cc1)[O][Sn]([CH2]CC)([CH2]CC)[O]C(=O)Cc1ccc(F)cc1
growth inhibition [1]: 90.2% (active)
growth inhibition [2]: 89.4% (active)
growth inhibition [3]: 87.8% (active)
growth inhibition [4]: 82.8% (active)
growth inhibition [5]: 89.1% (active)
growth inhibition [6]: 83.6% (active)

CCCCCC(=O)OCCCCCO
growth inhibition [1]: 13.7%
growth inhibition [2]: 16.8%
growth inhibition [3]: 21.5%
growth inhibition [4]: 13.2%
growth inhibition [5]: 2.6%
growth inhibition [6]: -4.7%

COc1ccc(-c2c(C#N)c(N)n(C3OCC(O)C(O)C3O)c(=S)c2C#N)cc1 (stereo unspecified)
growth inhibition [1]: -33.6%
growth inhibition [2]: -6.5%
growth inhibition [3]: -15.3%
growth inhibition [4]: -37.8%
growth inhibition [5]: -1.9%
growth inhibition [6]: 3.4%

Cc1cc2[nH]c(=O)n(C3OC(CO)C(O)C3O)c2cc1C (stereo unspecified)
growth inhibition [1]: -15.2%
growth inhibition [2]: 19.1%
growth inhibition [3]: 2.4%
growth inhibition [4]: -33.2%
growth inhibition [5]: -7.6%
growth inhibition [6]: -4.4%

Source: PubChem BioAssay (NCI)
